Here are results for 30 sequences from the OligoGym collection.
Further: reference of the scale not given here.

The first assay concerns the target ERCC8. The assay can be described thus: pooled miR-30 sensor sort-seq; sequence = guide strand. The following applies: shRNA.
Take TTGTAATGTATTTGTATCCCAT: the sensor-assay potency score (higher = more potent) is -0.441.
As for TAAACTATACAGAAGTCTGTTT, the sensor-assay potency score (higher = more potent) was -0.703.
Still for that read-out and setting: in the case of TATTTCTTGTCTGTGACCCTGT it was 1.1; in that of TTCGATTATCTGTACCAACAGT, -0.994; in that of TTGACTGAAATACACAGCAGTC, -0.992.
As to ATTATCTGTACCAACAGTGAGG, the sensor-assay potency score (higher = more potent) is -0.965.
Turning to TTTCTTGTCTGTGACCCTGTAG, the sensor-assay potency score (higher = more potent) was -0.264.
The same measure, in the same setting: in the case of TAATCAAACATCCTGATGCTCT it was -0.532; in that of TTGACTAAATAAACTATACAGA, -1.03.
Take TTACTCTACTGTCAGCACTTGC: the sensor-assay potency score (higher = more potent) was -0.793.
For TTGTAGTCTCATCATCATCAGG, the sensor-assay potency score (higher = more potent) was -1.16.
The same measure, in the same setting: as for TTTGACTGAAATACACAGCAGT, the figure is 0.0965.

For another assay, the target named is ERG. The assay is described as above. Particulars: shRNA.
Take TAACAAGATGTTGACGTCTGGA: the sensor-assay potency score (higher = more potent) is 0.51.
With TAAGACTTCATGCTTCTACATA, the sensor-assay potency score (higher = more potent) is -1.33.
Still for that read-out and setting: as for TAGCATGCATTAACCGTGGAGA, the figure is -0.638; as for TATTGCTTTAGTTTCATCCCAG, -0.25; as for TATTCGTGACATTTTTAGCATC, -1.17.
Still for that read-out and setting: as for TCATCTTGGAAGTCTGTCCATA, the figure is -0.884; as for TAAGACTTCAGTAACTCCCTCC, 0.34; as for TCTTGTCATAGTAGTAACGGAG, -1.01.
On the same count and under the same terms, in the case of TACATTTCTTAAGACCACTTTC it was -0.508; in that of TTGAGACAGCCAATCCTGCTGA, 0.276; in that of TTCTTGTCATAGTAGTAACGGA, -1.05.
For TTTTGATTCATGTTCTCCGATA, the sensor-assay potency score (higher = more potent) was -0.485.
On to TTCTGTAGTAAGACTTCAGTAA, for which the sensor-assay potency score (higher = more potent) was 0.212.
Regarding TTCTAGCATGCATTAACCGTGG, the sensor-assay potency score (higher = more potent) was -0.659.
Same read-out and setting: in the case of TAAATCTGTGTTTCTAGCATGC it was 0.0224.
On the same count and under the same terms, in the case of TTTCTTTGGCACTTTGTCCTTA it was 0.442.
In the case of TTTCTAGCATGCATTAACCGTG, the sensor-assay potency score (higher = more potent) is -0.322.
On the same count and under the same terms, in the case of TTACATTCCATTTTGATGGTGA it was 0.928.
